{"source": "PubChem BioAssay (Tox21)", "note": "Records with an inconclusive call do not appear. Where a call stands in place of a potency, no number is given. Unmarked numbers belong to inactive results. Active and inactive are the calls of the source. Calls follow the shape of the dose curve; as a rule, active = well fitted cell-killing curve with a large enough effect in the repeat runs; inconclusive = weak or mixed curves, or effect the other way; inactive = flat fitted curve, though single readings scatter.", "data": [{"assay": "qHTS RealTime-Glo MT Cell Viability Assay in HEK293 cells - 24 hour (AID 1224886); also: top concentration of the series differs between compounds; nearly all actives have a fitted effect of over 50% in size", "details": "RealTime-Glo luminescence; series mostly up to 76.8 µM", "procedure,_shortened": "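Cells + reagent dispensed (600 cells/well, HEK293) → 5 h at 37 C/5% CO2 → 23 nL compound in DMSO pinned → 40 h at 37 C → luminescence read at 0, 8, 16, 24, 32, 40 h.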", "values": [{"smiles": "CCCCCCCCCCCCCCCC(=O)NCCO", "Potency": "inactive"}, {"smiles": "C=COCCOCCOC=C", "Potency": "inactive"}, {"smiles": "C=C(C)[C@@H]1CC[C@@H](C)C[C@@H]1O", "Potency": "inactive"}, {"smiles": "O=C(O)CCNC(=O)c1ccccc1", "Potency": "inactive"}, {"smiles": "CCOC(=O)C(=O)c1csc(NC=O)n1", "Potency": "inactive"}, {"smiles": "CCC(CO)CO", "Potency": "inactive"}, {"smiles": "Nc1nc(=O)n([C@@H]2O[C@H](CO)[C@@H](O)[C@@H]2F)cc1I", "Potency": "inactive"}, {"smiles": "COc1ccc(N=Nc2cc(C)c(N=Nc3ccc(S(=O)(=O)O)cc3)cc2OC)cc1", "Potency": "inactive"}, {"smiles": "COc1ccc(NS(=O)(=O)c2ccc(N)cc2)nn1", "Potency": "inactive"}, {"smiles": "NS(=O)(=O)c1ccc(Cl)c(S(N)(=O)=O)c1", "Potency": "inactive"}, {"smiles": "C1=C\\CC/C=C\\CC/1", "Potency": "inactive"}, {"smiles": "CCCCCC1CCCC(=O)O1", "note": "(stereo not given)", "Potency": "inactive"}, {"smiles": "C=C(C)C(=O)OC1CC(C)CC(C)(C)C1", "note": "(stereo not given)", "Potency": "inactive"}, {"smiles": "C=C[C@@H](C)CCC=C(C)C", "Potency": "inactive"}, {"smiles": "O=C(Oc1ccccc1C(=O)O)c1ccccc1O", "Potency": "inactive"}, {"smiles": "NC(=O)NNC(N)=O", "Potency": "inactive"}, {"smiles": "C=CCCCCCCCCCCC", "activity change, negative = cytotoxicity": "4.16% [at 6.97 µM]"}, {"smiles": "CCCCC(C)C(=O)O", "note": "(stereo not given)", "Potency": "inactive"}, {"smiles": "CCCCCCCCCCCCCCCCCCN(C)C", "Potency": "inactive"}, {"smiles": "COc1cc2c3cc1Oc1cc(ccc1O)C[C@@H]1c4c(cc(OC)c(O)c4Oc4ccc(cc4)C[C@@H]3N(C)CC2)CC[N+]1(C)C", "Potency": "inactive"}, {"smiles": "CCC(C)(CCC(C)C)C(=O)[O-].CCC(C)(CCC(C)C)C(=O)[O-].[Zn+2]", "note": "(stereo not given)", "Potency": "inactive"}, {"smiles": "CCc1nccnc1C", "Potency": "inactive"}, {"smiles": "C=CCOc1c(Br)cc(C(C)(C)c2cc(Br)c(OCC=C)c(Br)c2)cc1Br", "Potency": "inactive"}, {"smiles": "SCCSCCS", "Potency": "inactive"}, {"smiles": "CN(C)CCCNCCC#N", "Potency": "inactive"}]}]}
